# Reference: the supplement of paper PMC10981050
# Where “and” joins values, the source holds several entries; their conditions need not be identical. Equal entries are not always repeated. Structures can show the parent of a compound that is named as a salt.
# Experiments:
# Test in all cases: cell viability relative to vehicle control; higher = less cytotoxic
# Conditions in all cases: 10 µM
# [1] = system: K562
# In short: (§1)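 Four leukaemia lines, as CRISPR-edited mutant clones and isogenic wild-type clones, were tested against Selleck bioactive, kinase and epigenetic probe libraries after removal of identity-inconsistent compounds. Cells were exposed to a single 10 µM dose for 48 h, and CellTiter-Glo luminescence was then read. Viability was calculated relative to the on-plate vehicle control.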
# [2] = system: MARIMO
# In short: as §1
# [3] = system: MOLM14
# In short: as §1
# [4] = system: OCI-AML2
# In short: as §1
Compound,cell viability ([1]; SRSF2 genotype: SRSF2 P95H/wt),cell viability ([1]; SRSF2 genotype: SRSF2 wt/wt) [%],cell viability ([2]; SRSF2 genotype: SRSF2 P95H/wt) [%],cell viability ([2]; SRSF2 genotype: SRSF2 wt/wt) [%],cell viability ([3]; SRSF2 genotype: SRSF2 P95H/wt) [%],cell viability ([3]; SRSF2 genotype: SRSF2 wt/wt) [%],cell viability ([4]; SRSF2 genotype: P95H/wt) [%],cell viability ([4]; SRSF2 genotype: wt/wt) [%]
COc1cc(C(=O)NC2CCN(C)CC2)ccc1Nc1ncc2c(n1)N(C1CCCC1)CC(F)(F)C(=O)N2C,24.5% and 48.3%,44.6,31.6,26.3,15,5.38,4.16,9.85
"CS(=O)(=O)OCCCCOS(C)(=O)=O [Busulfan (Myleran, Busulfex)]",103% and 108%,98.6,99.6,107,102,106,88.6,102
O=c1[nH]cnc2c1ncn2[C@@H]1O[C@H](CO)[C@@H](O)[C@H]1O [Inosine],114% and 107%,121,102,118,99.7,111,98.3,114
C=C[C@@]1(C)CC(=O)[C@]2(O)[C@@]3(C)[C@@H](O)CCC(C)(C)[C@@H]3[C@H](O)[C@H](OC(C)=O)[C@@]2(C)O1 [Forskolin],96.8% and 104%,94,99,88.6,92.6,101,105,96.1
CC(C)C[C@H](NC(=O)[C@H](CCc1ccccc1)NC(=O)CN1CCOCC1)C(=O)N[C@@H](Cc1ccccc1)C(=O)N[C@@H](CC(C)C)C(=O)[C@@]1(C)CO1 [Carfilzomib (PR-171)],2.27% and 2.75%,1.72,0.54,1.08,0.49,0.49,0.45,0.57
O=c1cc(-c2ccc(O)cc2)oc2cc(O)cc(O)c12 [Apigenin],102% and 96.4%,96,85.9,99.8,55.4,57.5,67.9,63.6
O=C(Nc1nc2cccc(-c3ccc(CN4CCS(=O)(=O)CC4)cc3)n2n1)C1CC1,89.3% and 94.9%,84.5,71.2,73,48.1,45.3,20.1,41.7
CC(=O)OCC(CCn1cnc2cnc(N)nc21)COC(C)=O [Famciclovir (Famvir)],103% and 95.1%,90.8,99.7,104,99.3,97.5,94.7,98
CCOC(=O)c1cnc2ccc(-c3cncc(NS(=O)(=O)c4ccccc4)c3)cn12,22.4% and 35.9%,34.2,17.1,20,3.14,4.38,2.77,9.47
"CC(C)C12CCC(C)(CC1)O2 [1,4-Cineole]",104% and 101%,104,103,103,105,110,99.4,97.7
CCCCC(C)(O)C/C=C/[C@H]1[C@H](O)CC(=O)[C@@H]1CCCCCCC(=O)OC (mixture of isomers) [Misoprostol],89.4% and 78.1%,84.4,82.6,79,83.5,80.2,89.2,84
CCCc1nc(C(C)(C)O)c(C(=O)OCc2oc(=O)oc2C)n1Cc1ccc(-c2ccccc2-c2nnn[nH]2)cc1 [Olmesartan medoxomil (Benicar)],105% and 103%,106,109,111,97.2,104,104,106
CC(=O)Oc1c(C)c(C)c2c(c1C)CCC(C)(CCC[C@H](C)CCC[C@H](C)CCCC(C)C)O2 (stereo not given in full) [Vitamin E Acetate],105% and 103%,106,102,103,103,106,105,94.2
O=C(COc1ccc(C(=O)c2ccccc2)cc1)NC1CCN(Cc2ccccc2)CC1 [Adiporon],72.4% and 78.1%,73.9,57.4,53.5,65.2,77.2,40.5,47.3
CO[C@H]1/C=C\C=C(/C)C(=O)NC2=CC(=O)C(NCCN(C)C)=C(C[C@@H](C)C[C@H](OC)[C@H](O)[C@@H](C)/C=C(\C)[C@@H]1OC(N)=O)C2=O [17-DMAG HCl (Alvespimycin)],14% and 15.5%,24,28.1,22.5,0.45,0.4,3.25,12
Cc1ccc(S(=O)(=O)C=CC#N)cc1,1.6% and 0.48%,0.6,0.37,0.39,0.28,0.27,0.28,0.35
CC(C)(C)[N+]([O-])=Cc1ccc(S(=O)(=O)O)cc1S(=O)(=O)O [NXY-059 (Disufenton sodium)],111% and 102%,109,109,110,104,108,102,104
CCCCCCCC/C=C\CCCCCCCC(=O)OCC [Ethyl Oleate],101% and 94.1%,97.8,86.5,100,92.3,95,88.7,93.7
CC[C@@](C)(Nc1ccnc(-c2c[nH]c3ncccc23)n1)C(=O)NCC(F)(F)F [Decernotinib (VX-509)],98.6% and 99.9%,104,95.1,96.2,88.8,106,85.1,92.2
CCCCC(=O)O[C@]1(C(=O)CO)[C@@H](C)C[C@H]2[C@@H]3CCC4=CC(=O)C=C[C@]4(C)[C@@]3(F)[C@@H](O)C[C@@]21C [Betamethasone valerate (Betnovate)],94.9% and 101%,94.8,96.9,110,90.8,93.7,94.5,116
